# Test results from the supplement of paper PMC9023506.
# Where a name gives a salt, the structure may show the parent alone.
# System: Danio rerio larvae (5 dpf)
# Experiment: activity during period 15 (no stimuli), difference vs DMSO (percentage points (treated minus DMSO)); higher = more of the behaviour than the DMSO vehicle control
# Conditions: 10 µM; exposure time: 3 h pre-incubation + 3 h imaging
# Method: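 5-dpf wild-type zebrafish larvae were imaged in 96-well plates. They were treated with 190 Tocris FDA-approved drugs at 10 µM (1 µl/ml DMSO) for 3 h before and 3 h during imaging at 28.5 °C, 48 larvae per drug. Automated image analysis gave % time moving and optomotor responses. Values are drug group mean minus DMSO vehicle mean (n=844), in percentage points, for 10 behaviours.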
row,Compound,activity during period 15
1,CC/C(=C(\c1ccccc1)c1ccc(OCCN(C)C)cc1)c1ccccc1 [Tamoxifen citrate],20.1
2,COc1ccccc1Oc1c(NS(=O)(=O)c2ccc(C(C)(C)C)cc2)nc(-c2ncccn2)nc1OCCO [Bosentan],-4.44
3,Cc1c(-c2ccc(O)cc2)n(Cc2ccc(OCCN3CCCCCC3)cc2)c2ccc(O)cc12 [Bazedoxifene acetate],-15.7
4,O=C1CCc2cc(OCCCCc3nnnn3C3CCCCC3)ccc2N1 [Cilostazol],3.03
5,O=c1n(CCCN2CCN(c3cccc(Cl)c3)CC2)nc2ccccn12 [Trazodone hydrochloride],1.62
6,Cc1nnc(C(C)C)n1C1C[C@H]2CC[C@@H](C1)N2CC[C@H](NC(=O)C1CCC(F)(F)CC1)c1ccccc1 (stereo in doubt) [Maraviroc],-3.11
7,CN(C)CCc1c[nH]c2ccc(Cn3cncn3)cc12 [Rizatriptan benzoate],-3.72
8,CC(=O)NC[C@H]1CN(c2ccc(N3CCOCC3)c(F)c2)C(=O)O1 [Linezolid],-1.07
9,CC1(C)O[C@@H]2[C@@H](CO[C@@]3(COS(N)(=O)=O)OC(C)(C)O[C@@H]23)O1 [Topiramate],3.85
10,NS(=O)(=O)c1cc2c(cc1Cl)NC(C1CC3C=CC1C3)NS2(=O)=O (stereo not given) [Cyclothiazide],3.93
11,O=C(Nc1c(Cl)cncc1Cl)c1ccc(OC(F)F)c(OCC2CC2)c1 [Roflumilast],-9.33
12,CC(C)(C)NC(=O)[C@@H]1C[C@@H]2CCCC[C@@H]2CN1C[C@@H](O)[C@H](Cc1ccccc1)NC(=O)[C@H](CC(N)=O)NC(=O)c1ccc2ccccc2n1 [Saquinavir mesylate],-12.8
13,CC(C)Nc1cccnc1N1CCN(C(=O)c2cc3cc(NS(C)(=O)=O)ccc3[nH]2)CC1 [Delavirdine mesylate],-4.9
14,C[C@]12CCC(=O)C=C1CC[C@@H]1[C@@H]2[C@@H](O)C[C@@]2(C)[C@H]1CC[C@]2(O)C(=O)CO [Hydrocortisone],-3.01
15,Cc1cc(C2CCCCC2)n(O)c(=O)c1 [Ciclopirox],10.7
16,CCCCc1nc(Cl)c(CO)n1Cc1ccc(-c2ccccc2-c2nnn[nH]2)cc1 [Losartan potassium],3.67
17,OCCN(CCO)c1nc(N2CCCCC2)c2nc(N(CCO)CCO)nc(N3CCCCC3)c2n1 [Dipyridamole],-5.46
18,CCCCCCCN(CC)CCCC(O)c1ccc(NS(C)(=O)=O)cc1 (stereo not given) [Ibutilide hemifumarate],-10
19,Nc1nc(NC2CC2)c2ncn([C@H]3C=C[C@@H](CO)C3)c2n1 [Abacavir hemisulfate],-3.3
20,CCOC(=O)N1CCC(=C2c3ccc(Cl)cc3CCc3cccnc32)CC1 [Loratidine],-25

row,Compound,activity during period 15
1,CC[C@H]1OC(=O)[C@H](C)[C@@H](O[C@H]2C[C@@](C)(OC)[C@@H](O)[C@H](C)O2)[C@H](C)[C@@H](O[C@@H]2O[C@H](C)C[C@H](N(C)C)[C@H]2O)[C@](C)(O)C[C@@H](C)CN(C)[C@H](C)[C@@H](O)[C@]1(C)O [Azithromycin],-17.4
2,COc1ccccc1OCC(O)CN1CCN(CC(=O)Nc2c(C)cccc2C)CC1 (stereo not given) [Ranolazine dihydrochloride],3.22
3,CC(=O)O[C@H]1C(=O)[C@@]2(C)[C@H]([C@H](OC(=O)c3ccccc3)[C@]3(O)C[C@H](OC(=O)[C@H](O)[C@@H](NC(=O)c4ccccc4)c4ccccc4)C(C)=C1C3(C)C)[C@]1(OC(C)=O)CO[C@@H]1C[C@@H]2O [Taxol],-4.11
4,Cn1cnc([N+](=O)[O-])c1Sc1ncnc2[nH]cnc12 [Azathioprine],8.85
5,C#CCN[C@@H]1CCc2ccccc21 [Rasagiline mesylate],-1.03
6,N[C@@H]1[C@H]2CN(c3nc4c(cc3F)c(=O)c(C(=O)O)cn4-c3ccc(F)cc3F)C[C@@H]12 [Trovafloxacin mesylate],2.91
7,CC(C)OC(=O)C(C)(C)Oc1ccc(C(=O)c2ccc(Cl)cc2)cc1 [Fenofibrate],6.23
8,CCCCCOC(=O)Nc1nc(=O)n([C@@H]2O[C@H](C)[C@@H](O)[C@H]2O)cc1F [Capecitabine],2.91
9,CC(C)C(=O)Nc1ccc([N+](=O)[O-])c(C(F)(F)F)c1 [Flutamide],-0.963
10,CC(=O)S[C@@H]1CC2=CC(=O)CC[C@]2(C)[C@H]2CC[C@@]3(C)[C@@H](CC[C@@]34CCC(=O)O4)[C@H]12 [Spironolactone],-1.27
11,CNCc1ccc(-c2[nH]c3cc(F)cc4c3c2CCNC4=O)cc1 [Rucaparib camsylate],-8.43
12,Cc1ccc(NC(=O)c2ccc(CN3CCN(C)CC3)cc2)cc1Nc1nccc(-c2cccnc2)n1 [Imatinib mesylate],-11.6
13,NS(=O)(=O)c1cc(C(=O)O)c(NCc2ccco2)cc1Cl [Furosemide],9.33
14,CCN(CC)CCNC(=O)c1c(C)[nH]c(/C=C2\C(=O)Nc3ccc(F)cc32)c1C [Sunitinib malate],-14.6
15,COc1ccc(-c2ccc3cc(C(=O)O)ccc3c2)cc1C12CC3CC(CC(C3)C1)C2 [Adapalene],-3.39
16,O=C(O)c1cc(/N=N/c2ccc(S(=O)(=O)Nc3ccccn3)cc2)ccc1O [Sulfasalazine],15.3
17,COc1c(C)c2c(c(O)c1C/C=C(\C)CCC(=O)OCCN1CCOCC1)C(=O)OC2 [Mycophenolate mofetil],-0.943
18,COC(=O)C1=C(C)NC(C)=C(C(=O)OC(C)C)C1c1cccc2nonc12 (stereo not given) [Isradipine],-12.3
19,O=C(O[C@@H]1C[C@@H]2C[C@H]3C[C@H](C1)N2CC3=O)c1c[nH]c2ccccc12 [Dolasetron mesylate],-1.51
20,NC(=O)c1ncn([C@@H]2O[C@H](CO)[C@@H](O)[C@H]2O)n1 [Ribavirin],-3.78
